The results in this text go back to PubChem BioAssay (EPA / NIEHS).

The target in assay [1] is Paired box protein Pax-6 (Homo sapiens) (UniProt P26367). Put plainly: ATG_Pax6_CIS: Attagene CIS-FACTORIAL HepG2 Assay for human Paired Box 6 (PAX6) (AID 2282956). The note with it: HepG2 CIS-FACTORIAL PAX6 reporter transcription, RNA readout; actives raise or lower the signal. In short, it runs like this:
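Fluorescent RT-PCR products separated by capillary electrophoresis report PAX6-linked promoter mRNA in HepG2 cells 24 h post-dose. Curves fitted bidirectionally, DMSO as negative control.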

Assay [2] can be described thus: ATG_PXRE_CIS: Attagene CIS-FACTORIAL HepG2 Assay for human Pregnane X Receptor Element (PXRE) (AID 2282957). The note with it: HepG2 Attagene CIS-FACTORIAL PXRE reporter, mRNA; actives raise or lower the signal. In short, it runs like this:
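After a 24 h chemical incubation, total RNA from transfected HepG2 cells was reverse-transcribed and reporter cDNA amplified, FAM-labeled, HpaI-digested and sized by capillary electrophoresis. DMSO served as baseline for bidirectional curve fitting.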

A short description of assay [3]: ATG_RORE_CIS: Attagene CIS-FACTORIAL HepG2 Assay for human RAR-related Orphan Receptor Element (RORE) (AID 2282959). The settings on record: HepG2 Attagene cis-factorial RORE reporter, mRNA; actives raise or lower the signal. In short, it runs like this: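 HepG2 cells transiently transfected with multiple cis-element reporter transcription units, exposed to chemical for 24 h. Reporter mRNA quantified by RT-PCR, 6-FAM primer-extension labeling, HpaI digestion and capillary electrophoresis; bidirectional fit versus DMSO baseline.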

In assay [4] the target is Transcription factor Sp1 (Homo sapiens) (UniProt P08047). The experiment in a line: ATG_Sp1_CIS: Attagene CIS-FACTORIAL HepG2 Assay for human Specificity Protein 1 (Sp1) (AID 2282961). The settings on record: HepG2 Sp1 cis-reporter transcription, actives raise or lower the signal. In short, it runs like this: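 HepG2 cells transiently transfected with multiple reporter transcription units driven by cis-regulatory elements; Sp1-responsive reporter mRNA measured 24 h after dosing by RT-PCR and capillary electrophoresis fluorescence, fitted bidirectionally against DMSO baseline.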

Assay [5] in a line: ATG_SREBP_CIS: Attagene CIS-FACTORIAL HepG2 Assay for human Sterol Regulatory Element Binding (SREBP) (AID 2282962). The settings on record: HepG2 Attagene cis-factorial SREBP reporter, mRNA; actives raise or lower the signal. In short, it runs like this:
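Endogenous factor activity is measured in HepG2 through multiplexed reporter units under cis-element control. Following a 24 h incubation, reporter transcripts are reverse-transcribed, PCR-amplified and sized by capillary electrophoresis; activity is fitted in both directions relative to DMSO.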

The target of assay [6] is Signal transducer and activator of transcription 3 (Homo sapiens) (UniProt P40763). Put plainly: ATG_STAT3_CIS: Attagene CIS-FACTORIAL HepG2 Assay for human Signal Transducer and Activator of Transcription 3 (STAT3) (AID 2282963). The note with it: HepG2, Attagene cis-factorial STAT3 reporter transcription; actives raise or lower the signal. In short, it runs like this: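 Fluorescence intensity of 6-FAM-labelled reporter fragments, separated by capillary electrophoresis after RT-PCR, gave the signal. Cells were HepG2 transfected with cis-element reporter units and treated 24 h; fitting was bidirectional relative to DMSO.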

A short description of assay [7]: ATG_TA_CIS: Attagene CIS-FACTORIAL HepG2 Assay for human TA Basal Promoter (AID 2282964). The settings on record: HepG2 Attagene CIS-factorial TA basal promoter reporter; actives raise or lower the signal. In short, it runs like this:
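Read-out: fluorescent reporter-transcript fragments resolved by capillary electrophoresis after RT-PCR and HpaI digestion. Source: HepG2 cells carrying transiently transfected multi-reporter cis constructs, treated 24 h. Endpoint fitted bidirectionally relative to DMSO.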

Assay [8] is described as follows: ATG_TCF_b_cat_CIS: Attagene CIS-FACTORIAL HepG2 Assay for human T-Cell-Factor with beta-catenin (TCF/b-cat) (AID 2282965). The note with it: HepG2 TCF/beta-catenin cis-reporter transcription, actives raise or lower the signal. In short, it runs like this:
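HepG2 cells transiently transfected with cis-promoter-driven multiplexed reporter units; reporter mRNA measured 24 h after dosing by RT-PCR, FAM labelling, HpaI digestion and capillary electrophoresis. Bidirectional fitting relative to DMSO baseline.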

The nature of assay [9]: ATG_TAL_CIS: Attagene CIS-FACTORIAL HepG2 Assay for human TAL Basal Promoter (AID 2282966).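 Further: background control endpoint measuring basal TAL promoter reporter mRNA not a specific factor.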 The settings on record: HepG2 Attagene cis-factorial TAL promoter reporter; actives raise or lower the signal. In short, it runs like this:
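Basal-promoter background-control endpoint from a multiplexed HepG2 reporter panel. Cells were exposed 24 h, then reporter mRNA was read by RT-PCR/CE fluorescence and fitted in both directions relative to DMSO.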

A short description of assay [10]: ATG_TGFb_CIS: Attagene CIS-FACTORIAL HepG2 Assay for human Transforming Growth Factor (TGF) (AID 2282967). The settings on record: HepG2 Attagene CIS TGFb reporter, mRNA transcription; actives raise or lower the signal. In short, it runs like this:
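Transient MRTU transfection of HepG2 (FuGene 6). Dose 24 h. TriZol RNA, oligo(dT) RT, PCR, 6-FAM primer extension, HpaI cut, CE. Bidirectional fit, DMSO = baseline.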

Assay [11] has as its target Steroid hormone receptor ERR1 (Homo sapiens) (UniProt P11474). The experiment in a line: ATG_ERRa_TRANS: Attagene TRANS-FACTORIAL HepG2 Assay for human Estrogen-Related Receptor alpha (ERRa) (AID 2282971; active means hit-call score of the fitted dose curve at least 0.9, where 1 is the maximum). The note with it: HepG2 Attagene TRANS reporter, ERRa transactivation. In short, it runs like this: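 HepG2 cells transiently transfected with GAL4-UAS reporter units and chimeric NR-Gal4 constructs; after 24 hour compound incubation, reporter mRNA quantified by RT-PCR, fluorescent labelling and capillary electrophoresis, gain of signal versus DMSO.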

In assay [12] the target is X-box-binding protein 1 (Homo sapiens) (UniProt P17861). Put plainly: ATG_Xbp1_CIS: Attagene CIS-FACTORIAL HepG2 Assay for human X-box Binding Protein 1 (XBP1) (AID 2282972). The settings on record: HepG2 XBP1 cis-element reporter, Attagene multiplex; actives raise or lower the signal. In short, it runs like this:
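Multiplexed cis-reporter readout in transfected HepG2 liver cells. Exposure lasted 24 hours. Activity in either direction was fitted against DMSO as negative control and baseline.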

Assay [13] addresses Estrogen-related receptor gamma (Homo sapiens) (UniProt P62508). The experiment in a line: ATG_ERRg_TRANS: Attagene TRANS-FACTORIAL HepG2 Assay for human Estrogen-Related Receptor gamma (ERRg) (AID 2282977; active means hit-call score of the fitted dose curve at least 0.9, where 1 is the maximum;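 further: hits increase reporter signal over DMSO so potencies reflect activators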). The settings on record: HepG2 Attagene TRANS reporter, ERRg transactivation. In short, it runs like this:
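Induction of reporter transcripts through a chimeric NR-Gal4 protein is quantified in transfected human HepG2 liver cells after 24 h chemical exposure, using RT-PCR with capillary electrophoresis detection and DMSO as baseline.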

A short description of assay [14]: ATG_PPRE_CIS: Attagene CIS-FACTORIAL HepG2 Assay for human Peroxisome Proliferator-activated Response Element (PPRE) (AID 2282958). The settings on record: HepG2 PPRE cis-element reporter, Attagene transcription factor profiling; actives raise or lower the signal. In short, it runs like this: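 HepG2 cells transiently transfected with multiplexed cis-element reporter units measure endogenous transcription factor activity. After 24 h compound exposure, reporter mRNA is quantified by RT-PCR, 6-FAM labeling, HpaI digestion and capillary electrophoresis; bidirectional fits are made against DMSO baseline.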

Assay [15] is described as follows: ATG_Sox_CIS: Attagene CIS-FACTORIAL HepG2 Assay for human SRY-box transcription factor (SOX) (AID 2282960). The settings on record: HepG2 Attagene cis-factorial SOX reporter, mRNA; actives raise or lower the signal. In short, it runs like this:
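HepG2 cells transiently transfected with cis-element-driven multiple reporter transcription units, dosed 24 h; reporter mRNA measured by RT-PCR, FAM labelling, HpaI digestion and capillary electrophoresis. Bidirectional fit versus DMSO baseline.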

Assay [16] in a line: ATG_VDRE_CIS: Attagene CIS-FACTORIAL HepG2 Assay for human Vitamin D Receptor Element (VDRE) (AID 2282968). The note with it: HepG2 VDRE cis-reporter transcription, actives raise or lower the signal. In short, it runs like this: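 Compounds were applied for 24 h to HepG2 cells transfected with promoter-regulated reporter units. Total RNA was reverse-transcribed, and reporter amplicons were fluorescently labelled and sized by capillary electrophoresis.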

Assay [17] is described as follows: ATG_M_19_TRANS: Attagene TRANS-FACTORIAL HepG2 Assay for M19 Transcription Factor (Internal Marker) (AID 2282974; active means hit-call score of the fitted dose curve at least 0.9, where 1 is the maximum). The settings on record: HepG2 Attagene TRANS-FACTORIAL M19 internal marker reporter. In short, it runs like this: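 HepG2 cells transiently transfected with multiple GAL4-UAS reporter transcription units were exposed to chemicals for 24 h. Reporter mRNA was read by RT-PCR, 6-FAM primer extension, HpaI digestion and capillary electrophoresis; gain of signal fitted relative to DMSO.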

Assay [18] deals with Estrogen receptor (Homo sapiens) (UniProt P03372). The experiment in a line: ATG_ERa_TRANS: Attagene TRANS-FACTORIAL HepG2 Assay for human Estrogen Receptor alpha (ERa) (AID 2282970; active means hit-call score of the fitted dose curve at least 0.9, where 1 is the maximum). The settings on record: HepG2 Attagene TRANS ERa GAL4 reporter, mRNA. In short, it runs like this: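 Gal4-fusion ERa transactivation, measured as reporter transcript level in transiently transfected HepG2 cells. Exposure 24 h; RT-PCR plus capillary electrophoresis with fluorescence detection.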

The target of assay [19] is Nuclear receptor subfamily 1 group I member 3 (Homo sapiens) (UniProt Q14994). Put plainly: ATG_CAR_TRANS: Attagene TRANS-FACTORIAL HepG2 Assay for human Constitutive Androstane Receptor (CAR) (AID 2282969; active means hit-call score of the fitted dose curve at least 0.9, where 1 is the maximum;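 further: activators raise reporter mRNA above DMSO so AC50 marks induction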). The note with it: HepG2 Attagene TRANS-FACTORIAL CAR reporter. In short, it runs like this:
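Transiently transfected HepG2, multiplex TRANS reporters (CAR-Gal4 chimera driving GAL4-UAS reporter). 24 h dosing. Readout: reporter transcript by RT-PCR + capillary electrophoresis, fluorescence intensity; positive direction vs DMSO.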

Results filed as inconclusive are left out. Activity calls are given as the source filed them. How the source made its calls, unless noted: active means hit-call score of the fitted dose curve at least 0.9, where 1 is the maximum; inactive means score below 0.9.

Sequence of Transcription factor Sp1 (Homo sapiens) (P08047 whole entry, looked up): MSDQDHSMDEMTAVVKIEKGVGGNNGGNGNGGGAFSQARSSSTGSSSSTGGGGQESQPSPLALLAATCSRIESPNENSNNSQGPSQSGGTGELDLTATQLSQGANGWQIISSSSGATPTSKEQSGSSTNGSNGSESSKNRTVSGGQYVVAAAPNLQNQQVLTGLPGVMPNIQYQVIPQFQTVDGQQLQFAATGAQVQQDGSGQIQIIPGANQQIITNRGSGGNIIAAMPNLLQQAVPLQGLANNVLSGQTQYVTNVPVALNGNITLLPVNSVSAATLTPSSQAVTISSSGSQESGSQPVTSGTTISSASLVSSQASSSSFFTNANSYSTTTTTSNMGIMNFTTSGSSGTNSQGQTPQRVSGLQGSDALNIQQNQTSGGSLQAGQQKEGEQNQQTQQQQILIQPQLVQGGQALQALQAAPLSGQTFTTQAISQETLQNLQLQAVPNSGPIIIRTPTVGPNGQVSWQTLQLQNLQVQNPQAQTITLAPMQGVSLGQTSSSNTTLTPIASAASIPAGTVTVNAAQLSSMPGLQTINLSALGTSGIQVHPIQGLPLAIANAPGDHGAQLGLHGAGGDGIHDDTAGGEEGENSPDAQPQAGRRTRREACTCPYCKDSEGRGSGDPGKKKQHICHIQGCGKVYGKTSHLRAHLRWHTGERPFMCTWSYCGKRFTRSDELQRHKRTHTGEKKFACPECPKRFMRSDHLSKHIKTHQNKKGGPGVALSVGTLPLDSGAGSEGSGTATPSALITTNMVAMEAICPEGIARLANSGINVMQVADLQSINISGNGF
Sequence of Signal transducer and activator of transcription 3 (Homo sapiens) (P40763 whole entry, looked up, the tested form may be a part): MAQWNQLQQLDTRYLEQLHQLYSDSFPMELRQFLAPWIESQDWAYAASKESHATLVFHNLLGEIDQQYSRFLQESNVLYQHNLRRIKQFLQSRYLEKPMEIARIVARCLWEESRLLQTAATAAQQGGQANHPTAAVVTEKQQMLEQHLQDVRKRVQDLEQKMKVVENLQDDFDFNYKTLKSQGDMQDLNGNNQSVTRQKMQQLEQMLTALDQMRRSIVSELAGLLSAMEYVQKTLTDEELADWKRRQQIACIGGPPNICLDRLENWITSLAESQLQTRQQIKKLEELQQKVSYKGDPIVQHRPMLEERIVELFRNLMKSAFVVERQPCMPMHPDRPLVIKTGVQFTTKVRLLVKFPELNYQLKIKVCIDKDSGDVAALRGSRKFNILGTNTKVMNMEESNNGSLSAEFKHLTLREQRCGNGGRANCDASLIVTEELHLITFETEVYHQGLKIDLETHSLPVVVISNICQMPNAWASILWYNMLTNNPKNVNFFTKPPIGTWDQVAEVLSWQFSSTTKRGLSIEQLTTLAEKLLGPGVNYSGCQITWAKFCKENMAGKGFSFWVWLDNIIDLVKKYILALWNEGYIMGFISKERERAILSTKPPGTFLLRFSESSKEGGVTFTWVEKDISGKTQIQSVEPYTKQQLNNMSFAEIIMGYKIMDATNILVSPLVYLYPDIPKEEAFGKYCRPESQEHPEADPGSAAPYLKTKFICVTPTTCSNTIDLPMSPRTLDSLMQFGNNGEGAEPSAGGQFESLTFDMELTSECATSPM
Sequence of Nuclear receptor subfamily 1 group I member 3 (Homo sapiens) (Q14994 whole entry, looked up, the tested form may be a part): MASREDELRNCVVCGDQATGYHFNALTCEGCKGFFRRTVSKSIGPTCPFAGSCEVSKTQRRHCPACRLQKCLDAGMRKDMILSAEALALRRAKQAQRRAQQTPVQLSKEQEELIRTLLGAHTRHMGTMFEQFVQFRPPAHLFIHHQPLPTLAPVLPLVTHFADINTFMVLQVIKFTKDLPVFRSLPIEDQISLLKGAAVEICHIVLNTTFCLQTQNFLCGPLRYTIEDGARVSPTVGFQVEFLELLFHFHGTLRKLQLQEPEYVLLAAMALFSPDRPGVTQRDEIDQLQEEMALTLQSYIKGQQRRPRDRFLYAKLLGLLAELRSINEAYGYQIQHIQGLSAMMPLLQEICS
Sequence of X-box-binding protein 1 (Homo sapiens) (P17861 whole entry, looked up): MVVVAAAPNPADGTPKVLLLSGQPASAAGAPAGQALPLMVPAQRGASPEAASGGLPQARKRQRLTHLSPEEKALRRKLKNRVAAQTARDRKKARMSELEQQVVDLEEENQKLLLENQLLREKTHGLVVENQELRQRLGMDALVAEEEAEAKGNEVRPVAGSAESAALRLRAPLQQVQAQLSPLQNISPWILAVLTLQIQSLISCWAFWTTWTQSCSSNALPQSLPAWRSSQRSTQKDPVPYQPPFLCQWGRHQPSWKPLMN
Sequence of Paired box protein Pax-6 (Homo sapiens) (P26367 whole entry, looked up): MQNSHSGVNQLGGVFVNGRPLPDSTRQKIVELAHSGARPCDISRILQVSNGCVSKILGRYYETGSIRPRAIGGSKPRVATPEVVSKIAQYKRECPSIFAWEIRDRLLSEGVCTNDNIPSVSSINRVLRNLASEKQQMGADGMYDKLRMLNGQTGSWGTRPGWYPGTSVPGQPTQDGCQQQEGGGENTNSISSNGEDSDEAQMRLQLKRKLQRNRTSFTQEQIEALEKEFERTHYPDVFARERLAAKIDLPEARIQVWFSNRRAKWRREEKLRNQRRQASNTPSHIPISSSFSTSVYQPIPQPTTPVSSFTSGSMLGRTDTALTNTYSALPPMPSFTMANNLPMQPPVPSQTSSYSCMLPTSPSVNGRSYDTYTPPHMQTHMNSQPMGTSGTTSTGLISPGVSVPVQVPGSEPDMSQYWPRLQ
Sequence of Estrogen-related receptor gamma (Homo sapiens) (P62508 whole entry, looked up, the tested form may be a part): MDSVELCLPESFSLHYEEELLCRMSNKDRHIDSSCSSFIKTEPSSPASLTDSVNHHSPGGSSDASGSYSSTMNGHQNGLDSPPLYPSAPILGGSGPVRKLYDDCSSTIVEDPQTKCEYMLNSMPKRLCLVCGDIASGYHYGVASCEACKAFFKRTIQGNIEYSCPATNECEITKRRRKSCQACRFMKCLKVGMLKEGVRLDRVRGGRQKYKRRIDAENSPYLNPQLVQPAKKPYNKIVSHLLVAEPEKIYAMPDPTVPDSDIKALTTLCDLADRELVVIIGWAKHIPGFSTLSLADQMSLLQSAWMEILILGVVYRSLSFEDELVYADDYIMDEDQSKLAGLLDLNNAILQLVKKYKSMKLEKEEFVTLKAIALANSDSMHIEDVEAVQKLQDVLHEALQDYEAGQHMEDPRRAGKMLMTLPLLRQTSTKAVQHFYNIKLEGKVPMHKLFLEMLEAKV
Sequence of Estrogen receptor (Homo sapiens) (P03372 whole entry, looked up, the tested form may be a part): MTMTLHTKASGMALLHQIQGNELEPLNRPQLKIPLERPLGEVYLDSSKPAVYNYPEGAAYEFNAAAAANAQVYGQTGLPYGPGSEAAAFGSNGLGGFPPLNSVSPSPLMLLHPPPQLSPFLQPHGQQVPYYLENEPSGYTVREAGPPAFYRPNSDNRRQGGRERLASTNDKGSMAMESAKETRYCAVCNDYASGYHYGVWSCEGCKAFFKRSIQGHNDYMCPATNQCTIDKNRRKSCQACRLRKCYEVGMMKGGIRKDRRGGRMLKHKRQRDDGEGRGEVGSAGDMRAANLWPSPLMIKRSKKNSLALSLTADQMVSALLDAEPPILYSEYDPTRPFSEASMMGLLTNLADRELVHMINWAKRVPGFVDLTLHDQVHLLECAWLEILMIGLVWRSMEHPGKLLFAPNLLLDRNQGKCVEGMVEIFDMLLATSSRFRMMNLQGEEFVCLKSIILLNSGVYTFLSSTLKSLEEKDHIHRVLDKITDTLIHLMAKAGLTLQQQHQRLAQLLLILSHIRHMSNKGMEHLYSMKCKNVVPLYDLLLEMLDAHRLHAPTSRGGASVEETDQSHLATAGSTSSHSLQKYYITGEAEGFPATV
Sequence of Steroid hormone receptor ERR1 (Homo sapiens) (P11474 whole entry, looked up, the tested form may be a part): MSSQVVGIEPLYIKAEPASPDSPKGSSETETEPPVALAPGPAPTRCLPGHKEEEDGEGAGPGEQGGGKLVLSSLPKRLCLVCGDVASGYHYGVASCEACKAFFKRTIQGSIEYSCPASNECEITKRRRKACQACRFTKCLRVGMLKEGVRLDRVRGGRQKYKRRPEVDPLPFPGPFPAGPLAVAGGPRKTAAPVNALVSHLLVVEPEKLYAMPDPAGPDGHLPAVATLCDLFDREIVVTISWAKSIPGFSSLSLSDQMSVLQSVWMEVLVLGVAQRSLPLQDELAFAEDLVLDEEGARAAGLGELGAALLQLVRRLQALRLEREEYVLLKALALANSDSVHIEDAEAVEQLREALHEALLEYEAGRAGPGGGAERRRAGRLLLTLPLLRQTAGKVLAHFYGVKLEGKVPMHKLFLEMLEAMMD

The term AC50 denotes the concentration giving half of the maximal activity seen. On to `COCCCOc1ccnc(CS(=O)c2nc3ccccc3[nH]2)c1C` (stereo unspecified), for which the result in [1], in [3], in assay [4], in assay [5], in [6] and in assay [7] was inactive. Also, the result in [8], in [9], in assay [10], in [11], in [12] and in [13] was inactive. Further, the AC50 in assay [2] was 6.74 µM (active).
In the case of `C=CCOc1nc(OCC=C)nc(OCC=C)n1`, the outcome in assay [1], in [14], in assay [3], in assay [15], in assay [4] and in [5] was inactive. Moreover, the molecule was called inactive in assay [6], in [7], in assay [8], in assay [9], in [10] and in assay [16]. The molecule was called inactive in [12] and in assay [17].
Turning to `C=C(C)C(=O)O[C@H]1C[C@@H]2CC[C@@]1(C)C2(C)C`, the outcome in assay [1], in assay [3], in assay [15], in [4], in [6] and in assay [7] was inactive. Further, the result in assay [9], in assay [12] and in assay [17] was inactive. Further, the AC50 in [14] is 75.3 µM (active); in assay [5], 175 µM (active); in assay [8], 138 µM (active); in assay [10], 143 µM (active); in assay [18], 38 µM (active).
Turning to `CC(C)CCCCCCCOC(=O)c1ccc(C(=O)OCCCCCCCC(C)C)c(C(=O)OCCCCCCCC(C)C)c1`, the molecule was classed as inactive in assay [1], in assay [14], in [3], in assay [15], in assay [4] and in assay [5]. In addition, the molecule was called inactive in [6], in assay [8], in assay [9], in assay [10], in [16] and in assay [19]. The molecule was classed as inactive in [12] and in assay [17].
Consider `CCCC(C)C=O` (stereo unspecified), for which the outcome in assay [1], in [14], in [3], in assay [15], in assay [4] and in assay [5] was inactive. Also, the molecule was called inactive in assay [6], in assay [7], in [8], in assay [9], in assay [10] and in [16]. The result in [19], in [12], in assay [17] and in assay [13] was inactive.
For `CO[Si](C)(OC)c1ccccc1`, the result in [1], in [14], in assay [3], in assay [15], in [4] and in assay [5] was inactive. Further, the result in [6], in [7], in [8], in assay [9], in assay [10] and in assay [18] was inactive. Further, the molecule was called inactive in assay [12] and in assay [17]. In addition, the AC50 in [16] was 7.98 µM (active).
Regarding `CC1=CC(=O)NS(=O)(=O)O1`, the molecule was classed as inactive in [1], in assay [14], in [3], in assay [15], in assay [4] and in assay [5]. For the same molecule, the molecule was classed as inactive in assay [6], in assay [7], in assay [8], in assay [9], in assay [10] and in assay [16]. Also, the result in assay [19], in [12] and in assay [17] was inactive.
